Experimental data published in PubChem BioAssay (NCI).
About 79,000 compounds went through this panel and 15% of them were active in at least one assay; those are over-represented in the sample as a whole. Unmarked numbers belong to inactive results. Activity calls are given as the source filed them. No stated cut-off is given here; in the data, active means growth inhibition above about 70%; inactive means the rest.

Key:
[1] = NCI Yeast Anticancer Drug Screen. Data for the rad50 strain (AID 155);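 further: 0% = growth of vehicle-only cultures of the same strain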; conditions: S. cerevisiae rad50 strain growth inhibition, hits give high values
Outline: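 Yeast carrying a defined DNA repair defect were exposed to test compounds, and growth was compared with vehicle-treated controls to give percent inhibition.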

[2] = NCI Yeast Anticancer Drug Screen. Data for the mec2-1 strain (AID 157); conditions: S. cerevisiae mec2-1 strain, hits give high values
Outline: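 Yeast mec2-1 mutant treated with compound. Readout: growth inhibition vs vehicle controls.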

[3] = NCI Yeast Anticancer Drug Screen. Data for the sgs1 mgt1 strain (AID 161);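 further: 0% = growth of cultures given vehicle only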; conditions: S. cerevisiae sgs1 mgt1 strain, hits give high values
Outline: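 Inhibition of yeast growth, normalised to vehicle-treated controls, is reported for a strain bearing genetic alterations in DNA damage repair.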

[4] = NCI Yeast Anticancer Drug Screen. Data for the cln2 rad14 strain (AID 165);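 further: 0% = growth equal to vehicle treated cultures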; conditions: S. cerevisiae cln2 rad14 strain, hits give high values
Outline: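 cln2 rad14 yeast strain; compound exposure; growth inhibition read vs vehicle controls.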

[5] = NCI Yeast Anticancer Drug Screen. Data for the bub3 strain (AID 167); conditions: S. cerevisiae bub3 mutant strain, hits give high values
Outline: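 Compounds were applied to a genetically altered yeast strain carrying a cell-cycle control defect. Growth inhibition was scored against vehicle-treated controls.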

[6] = NCI Yeast Anticancer Drug Screen. Data for the mlh1 rad18 strain (AID 175); conditions: S. cerevisiae mlh1 rad18 strain growth inhibition, hits give high values
Outline: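 Yeast w/ defined DNA-repair lesions; compound exposure; growth vs vehicle controls → % inhibition.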

[7] = at 5.0 µM (retest, dose inferred, filed as 0.5)
[8] = at 50.0 µM (retest, dose inferred, filed as 5.0)

SMILES | growth inhibition [1, 7] | growth inhibition [1, 8] | growth inhibition ([1]; at 50.0 µM) | growth inhibition [2, 7] | growth inhibition [2, 8] | growth inhibition ([2]; at 50.0 µM) | growth inhibition [3, 7] | growth inhibition [3, 8] | growth inhibition ([3]; at 50.0 µM) | growth inhibition [4, 7] | growth inhibition [4, 8] | growth inhibition ([4]; at 50.0 µM) | growth inhibition [5, 7] | growth inhibition [5, 8] | growth inhibition ([5]; at 50.0 µM) | growth inhibition [6, 7] | growth inhibition [6, 8] | growth inhibition ([6]; at 50.0 µM)
[Cl][Ge]([c]1ccccc1)[c]1ccccc1.[Cl][Ge]([c]1ccccc1)[c]1ccccc1 | 22% | 73% (active) | 33.4% | 19% | 79% (active) | 41.5% | 23% | 80% (active) | 55.1% | 4% | 70% (active) | -4.65% | 16% | 80% (active) | 34.5% | 12% | 78% (active) | 76.3% (active)
CCn1c2ccc(N)cc2c2c(N)c(-n3cccc3)ccc21 | 1% | 61% | 94.5% (active) | 3% | 54% | 64.2% | -7% | 71% (active) | 97.5% (active) | -6% | 50% | 61.9% | -2% | 86% (active) | 87.5% (active) | 4% | 57% | 91.5% (active)
CCCC(=S)N1CCOCC1 | -1% | -2% | -23.9% | -1% | 1% | -4.05% | -1% | -1% | -3.95% | -10% | -4% | 33.2% | -1% | -1% | 12.4% | -2% | -3% | 26.6%
Cc1cc(Cc2ccccc2Cl)ccc1O | -3% | 99% (active) | 99.2% (active) | -9% | 100% (active) | 99.6% (active) | -3% | 99% (active) | 99.5% (active) | -17% | 99% (active) | 99% (active) | -6% | 98% (active) | 99.4% (active) | -4% | 100% (active) | 95.5% (active)
COC(=O)/C(=C/c1ccc(/C=C(/C(=O)O)c2ccc(OC)cc2)o1)c1ccccc1 | 3% | 99% (active) | 8.35% | 2% | 99% (active) | 10.8% | 0% | 99% (active) | -3.5% | 15% | 99% (active) | 11.6% | 0% | 99% (active) | 1.7% | 3% | 99% (active) | 30.8%
CN(C)c1ccc(/C=C/c2nc3ccccc3[nH]2)cc1 | -2% | 89% (active) | 54% | -9% | 77% (active) | 56.8% | -3% | 89% (active) | 37.1% | -7% | 67% | 16.7% | -10% | 54% | 14.6% | -13% | 97% (active) | 80% (active)
CCOC(=O)Cc1csc2[n+]1C(=O)/C(=C\c1cccc(Cl)c1Cl)S2 | 11% | 20% | 69.4% | 0% | 28% | 60% | 1% | 52% | 83.4% (active) | -11% | 32% | 31.8% | -32% | 52% | 75.8% (active) | 14% | 29% | 72.5% (active)
CCOC(=O)/C(=C\N1C(=O)/C(=C\C(C)=C\c2ccccc2)SC1=S)C(=O)c1ccccc1 | -8% | 0% | 55% | -10% | 22% | 58% | -3% | 14% | 52.5% | -18% | 2% | 57% | -8% | 39% | 70.2% (active) | -2% | 20% | 77% (active)
Oc1ccccc1/C=N\N=C\c1ccccc1O | 5% | -22% | 8.75% | -10% | -3% | 3.5% | 4% | 4% | -10.8% | 7% | -3% | 37.2% | -70% | 6% | 0.8% | 2% | 0% | 13.2%
CC12CCC(=O)C=C1CCC1C2CCC2(C)C(C(=O)Cn3cnc4c(=S)nc[nH]c43)CCC12 (configuration not stated) | 11% | 25% | 32.2% | 5% | -6% | 24.6% | -2% | 23% | 37.5% | -26% | 19% | 14.8% | 0% | 16% | -4.65% | -2% | 22% | -4.7%
CCN(CC)P(=S)(c1ccccc1CCP(=S)(c1ccccc1)c1ccccc1)N(CC)CC | -6% | 34% | 91.2% (active) | -3% | 21% | 98.6% (active) | -6% | 62% | 97.6% (active) | -1% | 11% | 96.8% (active) | -2% | 41% | 59.6% | -4% | 32% | 97.1% (active)
CCCCCN(CCCCC)CC(O)c1cccc2cc(Cl)ccc12 (configuration not stated) | -1% | 98% (active) | 99.5% (active) | -1% | 98% (active) | 99.7% (active) | 4% | 99% (active) | 99.6% (active) | -4% | 99% (active) | 99.5% (active) | 2% | 99% (active) | 99.5% (active) | 0% | 99% (active) | 99.6% (active)
CC(/C=N/NS(=O)(=O)c1ccc(C)cc1)=C(c1ccccc1)c1ccccc1 | 18% | 87% (active) | 81.2% (active) | 35% | 96% (active) | 55.5% | -79% | 96% (active) | 82.5% (active) | -10% | 89% (active) | 72.8% (active) | 43% | 93% (active) | 70.4% (active) | 62% | 94% (active) | 85% (active)
O=C1CCSC(=S)N1c1ccccc1C(F)(F)F | 7% | 99% (active) | 99.1% (active) | 4% | 99% (active) | 99.5% (active) | 9% | 99% (active) | 99.5% (active) | 7% | 98% (active) | 98.6% (active) | 0% | 99% (active) | 99.2% (active) | 1% | 99% (active) | 99.3% (active)
COc1cc(NCCCCCCCC2CCCCN2)c2ncccc2c1 (configuration not stated) | -1% | 95% (active) | 86.2% (active) | 6% | 96% (active) | 79% (active) | 11% | 98% (active) | 98.5% (active) | 0% | 94% (active) | 96.5% (active) | 0% | 88% (active) | 98.5% (active) | 32% | 96% (active) | 98.4% (active)
CCCC[NH-].CCCC[NH-].[I][Pt+2][I] | 30% | 67% | 29.2% | 22% | 49% | 15% | 48% | 70% (active) | 60.6% | 53% | 57% | 15.2% | 56% | 68% | 49.4% | 20% | 62% | 41.4%
CC1(C)N=C(N)N=C(N)N1c1cccc(OCc2cccc(N)c2)c1 | -2% | 1% | 15.8% | 12% | -5% | 5.65% | -7% | 1% | -8.35% | 13% | -9% | 65.5% | -20% | -4% | -36.9% | 5% | 1% | 9.1%
CN1C(=O)C23SSC1(C)C(=O)N2c1ccccc1C3(C)C (configuration not stated) | 97% (active) | 99% (active) | 99% (active) | 98% (active) | 96% (active) | 99.6% (active) | 99% (active) | 100% (active) | 98% (active) | 98% (active) | 99% (active) | 99.3% (active) | 98% (active) | 99% (active) | 99.2% (active) | 99% (active) | 99% (active) | 99.3% (active)
CC(C)(COC(=O)Nc1cccc(Cl)c1)[N+](=O)[O-] | 2% | 15% | 88.3% (active) | -3% | 6% | 5.6% | -1% | 3% | 53.3% | -41% | -3% | -33.5% | -1% | 3% | 65.7% | -1% | 6% | 82.6% (active)
